From paper PMC7862700, “An all-to-all approach to the identification of sequence-specific readers for epigenetic DNA modifications on cytosine”

Legend:
Experiment in all cases: DAPPL (digital affinity profiling via proximity ligation, sequencing); 10 mM Tris-HCl pH 7.5, 50 mM NaCl, 1 mM DTT, 4% glycerol, room temperature, 30 min; GST-TFs on glutathione beads, 16-mer random dsDNA library, 0.1% formaldehyde crosslink after washing; high values mean tight binding
Settings in all cases: protein: recombinant; tags: N-terminal GST; dsDNA, one strand shown
[1] = target: T1, FLI1 (Homo sapiens, UniProt Q01543 1-452)
T1 sequence: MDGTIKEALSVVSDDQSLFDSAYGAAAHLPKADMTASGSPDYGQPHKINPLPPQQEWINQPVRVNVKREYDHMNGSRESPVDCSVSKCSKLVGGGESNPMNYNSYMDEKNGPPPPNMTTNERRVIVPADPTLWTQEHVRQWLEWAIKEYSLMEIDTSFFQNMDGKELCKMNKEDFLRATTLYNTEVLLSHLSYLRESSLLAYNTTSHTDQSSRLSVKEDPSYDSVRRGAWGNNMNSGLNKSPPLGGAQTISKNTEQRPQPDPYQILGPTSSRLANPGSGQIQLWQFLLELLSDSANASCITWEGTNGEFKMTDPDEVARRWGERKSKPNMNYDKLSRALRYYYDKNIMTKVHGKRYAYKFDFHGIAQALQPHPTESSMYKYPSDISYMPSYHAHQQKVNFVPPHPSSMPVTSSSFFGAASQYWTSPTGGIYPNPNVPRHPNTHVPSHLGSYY
Summary of the method: (§1)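 Pools were built from human transcription factors expressed in yeast as GST fusions, captured on glutathione beads and DNA-barcoded, along with a tag-only sample. Incubation with 200 nmole of a 16-mer random double-stranded DNA library lasted 30 min at room temperature in Tris/NaCl/DTT/glycerol buffer, and was followed by washing, 0.1% formaldehyde crosslinking, proximity ligation, PCR amplification and Illumina NextSeq500 sequencing. Binding signal is the quotient of each hexamer's read frequency for a factor and its frequency for the tag-only sample.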

[2] = target: T2, ELK1 (Homo sapiens, UniProt P19419 1-428)
T2 sequence: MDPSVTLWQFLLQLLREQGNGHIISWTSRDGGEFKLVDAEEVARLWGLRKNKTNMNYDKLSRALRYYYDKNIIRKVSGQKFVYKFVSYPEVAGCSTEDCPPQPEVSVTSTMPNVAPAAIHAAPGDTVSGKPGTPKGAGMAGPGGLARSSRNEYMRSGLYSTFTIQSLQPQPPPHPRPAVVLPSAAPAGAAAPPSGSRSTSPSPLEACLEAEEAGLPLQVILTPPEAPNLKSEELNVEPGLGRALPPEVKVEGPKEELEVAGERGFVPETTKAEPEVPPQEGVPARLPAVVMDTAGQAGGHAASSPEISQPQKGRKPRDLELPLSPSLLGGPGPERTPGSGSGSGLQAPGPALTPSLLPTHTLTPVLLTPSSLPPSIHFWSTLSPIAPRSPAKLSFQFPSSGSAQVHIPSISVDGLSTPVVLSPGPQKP
Summary of the method: as §1

[3] = target: T3, GABPA (Homo sapiens, UniProt Q06546 1-454)
T3 sequence: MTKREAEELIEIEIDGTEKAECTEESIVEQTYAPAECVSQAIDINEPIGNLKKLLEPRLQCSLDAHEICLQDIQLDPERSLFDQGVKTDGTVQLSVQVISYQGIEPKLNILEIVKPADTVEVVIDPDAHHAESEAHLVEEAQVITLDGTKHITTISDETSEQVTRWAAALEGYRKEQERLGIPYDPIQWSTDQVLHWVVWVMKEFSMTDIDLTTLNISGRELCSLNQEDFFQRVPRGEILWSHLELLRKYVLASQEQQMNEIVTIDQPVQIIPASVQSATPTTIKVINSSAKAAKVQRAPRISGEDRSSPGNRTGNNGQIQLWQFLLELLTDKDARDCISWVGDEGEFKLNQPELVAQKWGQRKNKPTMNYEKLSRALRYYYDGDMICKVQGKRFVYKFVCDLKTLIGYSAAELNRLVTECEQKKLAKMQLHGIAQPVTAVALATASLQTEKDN
Summary of the method: as §1

[4] = target: T4, ERG (Homo sapiens, UniProt P11308 1-479)
T4 sequence: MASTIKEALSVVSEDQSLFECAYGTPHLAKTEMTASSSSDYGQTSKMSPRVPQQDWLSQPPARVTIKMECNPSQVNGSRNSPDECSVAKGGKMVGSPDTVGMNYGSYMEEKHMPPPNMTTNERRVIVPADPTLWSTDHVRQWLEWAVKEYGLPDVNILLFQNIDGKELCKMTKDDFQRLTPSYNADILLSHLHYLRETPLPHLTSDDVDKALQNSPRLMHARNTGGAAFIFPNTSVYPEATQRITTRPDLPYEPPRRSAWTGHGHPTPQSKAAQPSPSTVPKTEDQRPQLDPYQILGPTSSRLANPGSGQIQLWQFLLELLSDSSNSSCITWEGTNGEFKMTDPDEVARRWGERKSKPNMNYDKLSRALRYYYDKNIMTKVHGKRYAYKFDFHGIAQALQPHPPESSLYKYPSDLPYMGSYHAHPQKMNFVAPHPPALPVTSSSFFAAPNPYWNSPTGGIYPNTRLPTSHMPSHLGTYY
Summary of the method: as §1

[5] = target: ELF1 (Homo sapiens, UniProt P32519 1-619)
Summary of the method: as §1

[6] = target: T5, EHF (Homo sapiens, UniProt Q9NZC4 1-300)
T5 sequence: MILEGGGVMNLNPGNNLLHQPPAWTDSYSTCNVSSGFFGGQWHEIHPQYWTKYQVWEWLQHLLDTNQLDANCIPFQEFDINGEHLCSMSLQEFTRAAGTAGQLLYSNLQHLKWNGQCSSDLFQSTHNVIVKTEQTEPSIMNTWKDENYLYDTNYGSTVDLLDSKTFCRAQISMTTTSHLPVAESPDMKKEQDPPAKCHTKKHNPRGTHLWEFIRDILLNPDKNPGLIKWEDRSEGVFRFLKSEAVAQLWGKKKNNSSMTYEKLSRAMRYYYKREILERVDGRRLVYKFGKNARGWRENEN
Summary of the method: as §1

[7] = target: SPI1 (Homo sapiens, UniProt P17947 1-270)
Summary of the method: as §1

[8] = target: SPIB (Homo sapiens, UniProt Q01892 1-262)
Summary of the method: as §1

[9] = target: T6, ELK3 (Homo sapiens, UniProt P41970 1-407)
T6 sequence: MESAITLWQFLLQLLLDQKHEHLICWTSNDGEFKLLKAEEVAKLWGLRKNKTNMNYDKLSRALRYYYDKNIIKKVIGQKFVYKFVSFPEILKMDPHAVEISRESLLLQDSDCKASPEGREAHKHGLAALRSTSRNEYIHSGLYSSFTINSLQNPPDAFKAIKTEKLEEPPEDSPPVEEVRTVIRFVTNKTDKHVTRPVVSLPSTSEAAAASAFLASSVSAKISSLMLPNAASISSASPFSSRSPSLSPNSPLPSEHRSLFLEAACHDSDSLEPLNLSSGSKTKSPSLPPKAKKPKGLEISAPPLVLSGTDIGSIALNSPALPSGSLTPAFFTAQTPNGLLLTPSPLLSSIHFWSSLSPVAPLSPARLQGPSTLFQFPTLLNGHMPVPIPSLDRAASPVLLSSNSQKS
Summary of the method: as §1

Chain of SPIB (Q01892 whole entry): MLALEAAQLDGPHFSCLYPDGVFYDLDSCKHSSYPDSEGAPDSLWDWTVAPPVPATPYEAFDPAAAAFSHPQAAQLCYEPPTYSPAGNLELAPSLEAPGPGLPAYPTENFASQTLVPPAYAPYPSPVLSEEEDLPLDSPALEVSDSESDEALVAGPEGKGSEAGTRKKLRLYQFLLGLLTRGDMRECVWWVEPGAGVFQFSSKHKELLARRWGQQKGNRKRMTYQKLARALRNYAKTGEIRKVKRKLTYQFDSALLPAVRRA
Chain of ELF1 (P32519 whole entry): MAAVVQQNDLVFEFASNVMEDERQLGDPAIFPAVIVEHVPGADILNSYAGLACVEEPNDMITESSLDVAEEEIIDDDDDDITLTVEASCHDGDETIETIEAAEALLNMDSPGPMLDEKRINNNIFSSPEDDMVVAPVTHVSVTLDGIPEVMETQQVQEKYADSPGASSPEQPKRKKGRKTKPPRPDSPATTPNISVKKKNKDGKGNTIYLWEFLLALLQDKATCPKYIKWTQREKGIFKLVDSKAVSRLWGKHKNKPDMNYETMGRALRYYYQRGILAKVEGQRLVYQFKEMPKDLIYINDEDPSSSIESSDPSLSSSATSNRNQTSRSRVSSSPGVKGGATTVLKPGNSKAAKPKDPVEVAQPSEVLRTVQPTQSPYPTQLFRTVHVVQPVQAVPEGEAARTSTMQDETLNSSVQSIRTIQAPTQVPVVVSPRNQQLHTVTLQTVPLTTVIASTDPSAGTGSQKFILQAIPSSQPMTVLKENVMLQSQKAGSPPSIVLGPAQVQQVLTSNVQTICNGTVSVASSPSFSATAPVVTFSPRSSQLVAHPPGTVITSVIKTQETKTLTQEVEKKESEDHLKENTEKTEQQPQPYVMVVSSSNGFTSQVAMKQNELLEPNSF

Sequence: GTACAA
- binding signal [1]: 1.05 fold enrichment (6-mer frequency, TF over GST control)
- binding signal [2]: 1.08 fold enrichment (6-mer frequency, TF over GST control)
- binding signal [3]: 1.01 fold enrichment (6-mer frequency, TF over GST control)
- binding signal [4]: 1.11 fold enrichment (6-mer frequency, TF over GST control)
- binding signal [5]: 1.11 fold enrichment (6-mer frequency, TF over GST control)
- binding signal [6]: 1.26 fold enrichment (6-mer frequency, TF over GST control)
- binding signal [7]: 1.06 fold enrichment (6-mer frequency, TF over GST control)
- binding signal [8]: 1.04 fold enrichment (6-mer frequency, TF over GST control)
- binding signal [9]: 1.02 fold enrichment (6-mer frequency, TF over GST control)

Sequence: GCTGTA
- binding signal [1]: 1.02 fold enrichment (6-mer frequency, TF over GST control)
- binding signal [2]: 1.04 fold enrichment (6-mer frequency, TF over GST control)
- binding signal [3]: 1.15 fold enrichment (6-mer frequency, TF over GST control)
- binding signal [4]: 1.08 fold enrichment (6-mer frequency, TF over GST control)
- binding signal [5]: 1.21 fold enrichment (6-mer frequency, TF over GST control)
- binding signal [6]: 1.1 fold enrichment (6-mer frequency, TF over GST control)
- binding signal [7]: 1.04 fold enrichment (6-mer frequency, TF over GST control)
- binding signal [8]: 1.04 fold enrichment (6-mer frequency, TF over GST control)
- binding signal [9]: 1.14 fold enrichment (6-mer frequency, TF over GST control)

Sequence: GGCCTA
- binding signal [1]: 1.15 fold enrichment (6-mer frequency, TF over GST control)
- binding signal [2]: 1.22 fold enrichment (6-mer frequency, TF over GST control)
- binding signal [3]: 1.31 fold enrichment (6-mer frequency, TF over GST control)
- binding signal [4]: 1.37 fold enrichment (6-mer frequency, TF over GST control)
- binding signal [5]: 1.3 fold enrichment (6-mer frequency, TF over GST control)
- binding signal [6]: 1.23 fold enrichment (6-mer frequency, TF over GST control)
- binding signal [7]: 1.03 fold enrichment (6-mer frequency, TF over GST control)
- binding signal [8]: 1.04 fold enrichment (6-mer frequency, TF over GST control)
- binding signal [9]: 1.1 fold enrichment (6-mer frequency, TF over GST control)

Sequence: TACACG
- binding signal [1]: 1.13 fold enrichment (6-mer frequency, TF over GST control)
- binding signal [2]: 1.11 fold enrichment (6-mer frequency, TF over GST control)
- binding signal [3]: 1.19 fold enrichment (6-mer frequency, TF over GST control)
- binding signal [4]: 1.1 fold enrichment (6-mer frequency, TF over GST control)
- binding signal [5]: 1.16 fold enrichment (6-mer frequency, TF over GST control)
- binding signal [6]: 1.1 fold enrichment (6-mer frequency, TF over GST control)
- binding signal [7]: 1.07 fold enrichment (6-mer frequency, TF over GST control)
- binding signal [8]: 1.16 fold enrichment (6-mer frequency, TF over GST control)
- binding signal [9]: 1.19 fold enrichment (6-mer frequency, TF over GST control)

Sequence: CCGTAA
- binding signal [1]: 1.09 fold enrichment (6-mer frequency, TF over GST control)
- binding signal [2]: 1.1 fold enrichment (6-mer frequency, TF over GST control)
- binding signal [3]: 1.1 fold enrichment (6-mer frequency, TF over GST control)
- binding signal [4]: 1.14 fold enrichment (6-mer frequency, TF over GST control)
- binding signal [5]: 1.09 fold enrichment (6-mer frequency, TF over GST control)
- binding signal [6]: 1.17 fold enrichment (6-mer frequency, TF over GST control)
- binding signal [7]: 1.13 fold enrichment (6-mer frequency, TF over GST control)
- binding signal [8]: 1.06 fold enrichment (6-mer frequency, TF over GST control)
- binding signal [9]: 1.14 fold enrichment (6-mer frequency, TF over GST control)

Sequence: CACGCG
- binding signal [1]: 1.32 fold enrichment (6-mer frequency, TF over GST control)
- binding signal [2]: 1.15 fold enrichment (6-mer frequency, TF over GST control)
- binding signal [3]: 1.23 fold enrichment (6-mer frequency, TF over GST control)
- binding signal [4]: 1.18 fold enrichment (6-mer frequency, TF over GST control)
- binding signal [5]: 1.23 fold enrichment (6-mer frequency, TF over GST control)
- binding signal [6]: 1.2 fold enrichment (6-mer frequency, TF over GST control)
- binding signal [7]: 1.08 fold enrichment (6-mer frequency, TF over GST control)
- binding signal [8]: 1.2 fold enrichment (6-mer frequency, TF over GST control)
- binding signal [9]: 1.14 fold enrichment (6-mer frequency, TF over GST control)

Sequence: CTAAAT
- binding signal [1]: 1.34 fold enrichment (6-mer frequency, TF over GST control)
- binding signal [2]: 1.36 fold enrichment (6-mer frequency, TF over GST control)
- binding signal [3]: 1.31 fold enrichment (6-mer frequency, TF over GST control)
- binding signal [4]: 1.34 fold enrichment (6-mer frequency, TF over GST control)
- binding signal [5]: 1.3 fold enrichment (6-mer frequency, TF over GST control)
- binding signal [6]: 1.34 fold enrichment (6-mer frequency, TF over GST control)
- binding signal [7]: 1.37 fold enrichment (6-mer frequency, TF over GST control)
- binding signal [8]: 1.38 fold enrichment (6-mer frequency, TF over GST control)
- binding signal [9]: 1.37 fold enrichment (6-mer frequency, TF over GST control)
